# Reference: PubChem BioAssay AID1041 (National Center for Advancing Translational Sciences (NCATS), 2008)
# A number with no mark means an inactive call.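 Rule for the calls: active = compound lifting p16 RNA above DMSO-treated cells by a clear fold change, a shift of a few PCR cycles; inactive = the rest, including any drop in level.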
# Experiment: p16 Derepression/Induction Secondary Assay for qHTS Assay for Epigenetic Modulators
# Conditions: H358 cells, p16 mRNA RT-qPCR, 72 h; hits give high values
# From the text: NIH Molecular Libraries Screening Centers Network [MLSCN] NIH Chemical Genomics Center [NCGC] MLSCN Grant: 1 X01 MH079860-01 Assay Provider: Elisabeth D. Martinez, University of Texas SW Medical Center NCGC Assay Overview: This secondary assay characterizes selected actives identified in the qHTS of the Locus Derepression (LDR) assay (PubChem AID 597). The LDR assay detects the derepression of a GFP reporter that is stably integrated in a region of the genome of murine c127i mammary cells that is presumably silenced. Compounds that cause derepression of the locus to express GFP are identified by enumerating GFP positive cells using a laser-scanning microplate cytometer. Selected LDR actives were assayed for the induction of p16 gene expression, a gene silenced by dense methylation of its promoter. […]
# NCGC Assay Protocol Summary Exponentially growing H358 non-small cell lung cancer cells were treated daily with fresh media containing the indicated concentrations of compounds for 72 hr. Cellular RNA was extracted, quantified, DNAse treated and reverse transcribed. The resulting cDNA was amplified in TaqMan real time quantitative PCR assays (Applied Biosystems) containing validated primers specific for p16 (Hs00233365_m1). […] Gene expression was measured by fold-induction over control DMSO-treated samples (36-37 average cycle time). […]
compound,measurement,value
CN1CSC(=S)N(C)C1,fold change,1
